Each structure is given as a SMILES string. Inconclusive results are not listed. Unmarked numbers belong to inactive results. The source made the active and inactive calls. The call rests on the fitted dose curve; in most records, active means well fitted inhibition curve with a large enough effect; inconclusive means small, poorly fitted or top-dose-only effect; inactive means no such curve, though single readings can be large or run the other way.
Potency means the concentration at half of the fitted maximal effect.

The test is described as follows: qHTS Screen of the MIPE 4.0 Collection Against Ewings Sarcoma (RDES) (AID 1259252). Further: nearly all actives have a fitted effect of over 35% in size.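 On viability (percent of control): 100% = DMSO-treated cells and 0% = medium-only wells without cells.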 The note with it: RD-ES Ewing sarcoma viability, CellTiter-Glo, 48 h; series mostly up to 45.8 µM; viability (percent of control): at the top concentration. The source says:
There is a large unmet medical need for treatments for Ewing sarcoma, a pediatric sarcoma. We sought to identify compounds that inhibited Ewing sarcoma cells in vitro with the goal to then test promising drugs in two drug combinations in vitro to look for synergistic drug combinations. Promising combinations would then proceed to additional validation, including in vivo testing.
Using the NCATS developed oncology compound library called the Mechanism of Interrogation Plate (MIPE), four Ewing sarcoma cell lines were evaluated (TC32, TC71, RDES, EW8). Compounds, in a 12-point titration series, were incubated with cells for 48 hours and the read out was cell viability (CellTiter-Glo from Promega). These initial experiments were used to select appropriate concentrations of each single agent for subsequent two-drug matrix combinations such that the concentrations in the matrices would span both activity and non-activity.
Cells, in the log phase of growth, were seeded in 5 uL of RPMI plus 5% FBS, […] L-glutamine, 100 U/ml penicillin and 100 ug/ml streptomycin into 1536-well solid-bottom white tissue culture treated Greiner Bio One Plates (789173-F) using a MultiDrop Combi (Thermofisher Scientific) dispenser and a small sterile cassette. One column was media alone to be used as a :"no cells" control. The plates were then covered with sterilized stainless steel gasketed lids from Kalypsys. After allowing cells to attach for 4 hours, 23 nL of test compound or control (negative control DMSO and positive control 9.2 uM Bortezomib-final) were added from a 1536-well polypropylene compound source plate to each well using a 1536 head pin tool from Kalypsys. Cells were then incubated for 48 hours at 37C, 95% relative humidity and 5% CO2. After 48 hours, plates were removed from the incubator and 3 uL of CellTiter-Glo (Promega) was added using an Aurora Flying Reagent Dispenser Bioraptor. Plates were incubated at room temperature for 10 minutes prior to reading the luminescence on the Viewlux (PerkinElmer). The relative luciferase units are used to calculate the percent activity using the activity of DMSO in the cells and no cells columns for normalization of no inhibition and full inhibition respectively.
Take `COC[C@@H](NC(C)=O)C(=O)NCc1ccccc1`: the “viability (percent of control)” value was 108%.

With `C[C@@H]1[C@@H](CC(C[C@H]2O[C@@H]3O[C@]4(C)CC[C@@H]5[C@H](C)CC[C@@H]([C@H]2C)[C@@]35OO4)C[S+](=O)([O-])c2ccc(COC(=O)N(C)C)cc2)O[C@@H]2O[C@]3(C)CC[C@H]4[C@H](C)CC[C@@H]1[C@@]24OO3` (stereo partly drawn), the Potency was 0.418 µM (active).

On to `C[C@@H]1[C@@H](C(=O)C[C@H]2O[C@@H]3O[C@]4(C)CC[C@@H]5[C@H](C)CC[C@@H]([C@H]2C)[C@@]35OO4)O[C@@H]2O[C@]3(C)CC[C@H]4[C@H](C)CC[C@@H]1[C@@]24OO3`, for which the Potency was 3.72 µM (active).

As to `COc1ccc2c(c1OC)CN1CCc3cc4c(cc3C1C2)OCO4` (stereo not drawn), the Potency is 14.8 µM (active).

Turning to `CNCC(O)c1ccc(O)cc1` (stereo not drawn), the “viability (percent of control)” value is 109%.

Take `CCCC(C)(COC(N)=O)COC(=O)NC(C)C` (stereo not drawn): the “viability (percent of control)” value is 126%.

In the case of `C[C@@H]1O[C@@H](O[C@H]2C[C@@H](O)[C@]3(CO)[C@H]4[C@H](O)C[C@]5(C)[C@@H](C6=CC(=O)OC6)CC[C@]5(O)[C@@H]4CC[C@]3(O)C2)[C@H](O)[C@H](O)[C@H]1O`, the Potency was 0.0833 µM (active).

As for `O=c1[nH]c2ccccc2n1CCCN1CCC(n2c(=O)[nH]c3cc(Cl)ccc32)CC1`, the “viability (percent of control)” value was 122%.

Consider `Cn1c(CCCC(=O)O)nc2cc(N(CCCl)CCCl)ccc21`, for which the Potency was 26.4 µM (active).

Regarding `COc1ccc(C(=O)c2c(C)n(CCN3CCOCC3)c3ccccc23)cc1`, the “viability (percent of control)” value was 94.1%.

For the molecule `CC1=C2C[C@@H]3[C@@H](CC=C4C[C@@H](O)CC[C@@]43C)[C@@H]2CC[C@]12O[C@H]1C[C@H](C)CN[C@H]1[C@H]2C`, the “viability (percent of control)” value was 111%.

As for `N[C@@H](Cc1ccc(N(CCCl)CCCl)cc1)C(=O)O`, the Potency was 5.26 µM (active).

Take `CC(O)(CS(=O)(=O)c1ccc(F)cc1)C(=O)Nc1ccc(C#N)c(C(F)(F)F)c1` (stereo not drawn): the Potency is 0.59 µM (active).

As for `C=C(C)[C@H]1Cc2c(ccc3c2O[C@@H]2COc4cc(OC)c(OC)cc4[C@@H]2C3=O)O1`, the Potency was 2.09 µM (active).

As for `CN(C)CCN(C)CCc1ccc(Cl)c(Cl)c1`, the “viability (percent of control)” value is 109%.

For `O=C1CC[C@@]2(O)[C@H]3Cc4ccc(O)c5c4[C@@]2(CCN3CC2CC2)[C@H]1O5`, the “viability (percent of control)” value was 122%.

As to `CN(C)CCc1ccc(O)cc1`, the “viability (percent of control)” value is 103%.

With `Cc1cccc(C)c1NC(=O)CN1CCCC1=O`, the “viability (percent of control)” value was 119%.

As for `CNC(=O)c1ccc(N2C(=S)N(c3ccc(C#N)c(C(F)(F)F)c3)C(=O)C23CCC3)cc1F`, the Potency was 20.9 µM (active).

Regarding `Cc1sc2c(c1C)C(c1ccc(Cl)cc1)=N[C@@H](CC(=O)OC(C)(C)C)c1nnc(C)n1-2`, the Potency is 1.48 µM (active).

On to `C#CCN(C)[C@H](C)Cc1ccccc1`, for which the “viability (percent of control)” value is 105%.

`CNC(=O)N1N=C(c2ccc(N)cc2)c2cc3c(cc2CC1C)OCO3` (stereo not drawn): the Potency is 9.35 µM (active).

Regarding `O=C(O)C(=O)c1cn(Cc2ccccc2)c2ccc(-c3ccc(OC(F)(F)F)cc3)cc12`, the “viability (percent of control)” value is 99.3%.

(Values after PubChem BioAssay (NCATS).)
